Screening data: PubChem, National Center for Advancing Translational Sciences (NCATS)
Most compounds without a hit are left out; they make up all but 3.1% or so of the library.
S16 F2sN tox = toxic to S16 Pmp22-F2sN Schwann cells; S16 Pmp22-F2sN Schwann cells viability, CellTiter-Glo, 24 h; Potency, µM (highest dose often 57.5 µM), for inactives: at the highest dose activity change, negative = cytotoxicity, usual class: cytotoxic; 43,000 tested, 0.48% active; note: potency is the fitted concentration of half-maximal effect; % is set by controls: 0 for no effect and ±100 for the full control effect; nearly all actives have a fitted effect of over 65% in size
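Rat S16 Schwann reporter line, 24 h treatment with library compounds delivered at 23 nL per well. Cell viability by CellTiter-Glo luminescence.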
PMP22 txn prim = PMP22 gene transcription modulation; Potency, µM (doses to about 57.5 µM), for inactives: at the top dose activity change, negative = inhibition, usual class: inhibitors; S16 Pmp22-F2sN Schwann cells (luciferase reporters placed in the Pmp22 gene), FLuc/NLuc coincidence luminescence, 24 h; 43,000 tested, 2% active; AID 1508649; active = clear falling dose curves in both reporters; inconclusive = both reporters move, but less clearly or upward; inactive = either reporter flat; the % is the NLuc reporter signal; note: potency is the fitted concentration of half-maximal effect; % is set by controls: 0 for no effect and ±100 for the full control effect
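S16 Schwann cells carrying FLuc/NLuc coincidence reporter in the Pmp22 3' UTR treated with compound 24 h at 37C; FLuc then NLuc luminescence read sequentially by dual-luciferase reagents.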
pS6 MEF inh = inhibitors of mTORC1 signaling in Tsc2-/- p53-/- MEF cells; Tsc2-/- p53-/- MEF, phospho-rpS6 immunofluorescence/PI, 24 h; 44,000 tested, 0.78% active; Potency, µM (series often up to 38.3 µM), without a hit: top-dose activity change, negative = inhibition, usual class: inhibitors; AID 493208;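 note: potency is the fitted concentration of half-maximal effect; plate controls were DMSO for no effect and rapamycin for full effect; nearly all actives have a fitted effect of over 50% in size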
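Readout is phospho-S6 Alexa 488 signal normalized to PI per well, reported as % active cells with thresholds set from rapamycin (7.5 nM) and DMSO controls. Cells: Tsc2-/-, p53-/- MEFs, 24 hrs compound at 37 C; PI cell number serves as viability.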
SKOV3 invasion = ovarian cancer metastasis inhibition, 3D TME model | Potency, µM (highest dose often 45.8 µM), inactives show at the highest dose activity change, negative = inhibition, most hits filed as inhibitors | SKOV3ip1-GFP adhesion/invasion on 3D omental model, fluorescence | 46,000 tested, 0.1% active;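 note: potency is the fitted concentration of half-maximal effect; plate controls were DMSO wells for no effect and tomatine positive control wells for full effect; nearly all actives have a fitted effect of over 65% in size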
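qHTS, 4-pt dose (0.36-46 umol/L); SKOV3ip1-GFP, 1,200 cells/well, no FBS; primary omental fibroblast/mesothelial co-culture 48 h pre-grown; 2 h RT + 16 h 37 C; PBS wash, 4% PFA; GFP count 488/509 nm.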
p53null 32C kill = selectivity test: cytotoxicity in p53 null cells, permissive temperature. H1299-neo p53 null cells, ATP luminescence, 24 h, 32C. Potency, µM (top dose mostly 46.1 µM), for the others: at the highest dose activity change, negative = cytotoxicity, most hits filed as cytotoxic. 55,000 tested, 0.62% active. AID 903;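 note: potency is the fitted concentration of half-maximal effect; 0% = DMSO only and -100% = full killing by 100 µM tamoxifen; nearly all actives have a fitted effect of over 55% in size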
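H1299-neo (p53-null) cells, 600/well, were pre-incubated overnight at 37C, then exposed to compounds at up to 46 uM for 24 hr at 32C. Viability was measured as ATP content by luminescence, and AC50 values came from Hill fits.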
p53null 39C kill = p53 null cell cytotoxicity, nonpermissive temperature; AID 904; Potency, µM (series often up to 46.1 µM), for the others: top-dose activity, negative = cell killing, hits mostly cytotoxic; H1299 p53-null (neo) cells, 39C, ATPlite viability, 24 h; 55,000 tested, 0.97% active;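 note: potency is the fitted concentration of half-maximal effect; 0% = DMSO only and -100% = full killing by 100 µM tamoxifen; nearly all actives have a fitted effect of over 50% in size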
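ATP-luminescence viability readout (ATPlite, 20 min RT) after 24 hr compound treatment at 39C of H1299-neo or H1299-p53A138V cells; titration up to 46 uM; normalized to DMSO and 100 uM tamoxifen; Hill-fit AC50.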
NLuc saturating = inhibits NanoLuc at saturating substrate, PMP22 counter-screen. shares compounds with PMP22 txn prim. Secreted NLuc enzyme (filtered S16 cell medium), Nano-Glo luminescence. Potency, µM (top dose mostly 57.5 µM), for the others: at the top dose activity change, negative = inhibition, actives largely listed as inhibitors. 690 tested, 4% active; note: potency is the fitted concentration of half-maximal effect; % is set by controls: 0 for no effect and ±100 for the full control effect
NLuc Km ctr = NanoLuc inhibition at Km substrate, PMP22 artifact check; shares compounds with PMP22 txn prim; secreted NLuc enzyme, coelenterazine luminescence, Km conditions; Potency, µM (highest dose often 57.5 µM), for inactives: at the top dose activity change, negative = inhibition, most hits filed as inhibitors; 690 tested, 5% active; AID 1508639; note: potency is the fitted concentration of half-maximal effect; % is set by controls: 0 for no effect and ±100 for the full control effect
FLuc counter = firefly luciferase enzyme inhibition artifact for PMP22 screen; AID 1508640; purified P. pyralis FLuc, luminescence, 10 min; shares compounds with PMP22 txn prim; 690 tested, under 10 active; Potency, µM (series often up to 57.5 µM), for the others: at the top dose activity, negative = inhibition, actives largely listed as inhibitors; note: % of control where 0% means no effect
Target sequence (P08659 whole entry, looked up): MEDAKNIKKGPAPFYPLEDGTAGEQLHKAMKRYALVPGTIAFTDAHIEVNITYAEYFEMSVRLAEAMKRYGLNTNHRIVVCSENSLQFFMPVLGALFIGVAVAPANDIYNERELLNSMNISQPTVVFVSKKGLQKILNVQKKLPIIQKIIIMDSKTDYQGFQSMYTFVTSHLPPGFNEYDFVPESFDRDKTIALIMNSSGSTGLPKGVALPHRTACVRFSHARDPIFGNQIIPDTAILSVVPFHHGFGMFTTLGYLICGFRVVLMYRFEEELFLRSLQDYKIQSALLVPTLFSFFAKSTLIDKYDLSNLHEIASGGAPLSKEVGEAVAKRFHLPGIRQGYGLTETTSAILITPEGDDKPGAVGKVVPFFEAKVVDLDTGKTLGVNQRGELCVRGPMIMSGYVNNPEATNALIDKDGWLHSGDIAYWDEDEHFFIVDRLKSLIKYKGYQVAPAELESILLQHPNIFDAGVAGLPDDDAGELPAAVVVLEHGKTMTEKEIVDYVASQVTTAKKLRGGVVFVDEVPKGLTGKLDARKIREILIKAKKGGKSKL
S16 viab conf = S16 Schwann cell cytotoxicity, confirmatory; shares compounds with PMP22 txn prim; S16 Schwann cells viability, CellTiter-Glo ATP luminescence, 24 h; 690 tested, 7% active; AID 1508641; Potency, µM (top dose mostly 57.5 µM), for inactives: at the highest dose activity change, negative = viability loss, most hits filed as cytotoxic; note: potency is the fitted concentration of half-maximal effect; % is set by controls: 0 for no effect and ±100 for the full control effect
PMP22 txn cnf = confirmation of modulators of PMP22 gene transcription in S16 cells; shares compounds with PMP22 txn prim; S16 Schwann cells Pmp22-F2sN, dual luciferase, 24 h; Potency, µM (series often up to 57.5 µM), inactives show top-dose activity change, negative = inhibition, usual class: inhibitors; 690 tested, 22% active; AID 1508646; active = clear falling dose curves in both reporters; inconclusive = both reporters move, but less clearly or upward; inactive = either reporter flat; the % is the FLuc reporter signal; note: potency is the fitted concentration of half-maximal effect
* hit, by the source's call; i = inactive; ? = inconclusive; · = no result shown; [ ] = remark or other dose. Unless noted, calls come from the whole dose curve; as a rule, active = well fitted curve in the direction sought with a large enough effect; inconclusive = small, poorly fitted or top-dose-only effect, or another doubt; inactive = no such curve, though single readings can be large; an effect the other way counts as inactive or inconclusive.

SMILES | S16 F2sN tox | PMP22 txn prim | pS6 MEF inh | SKOV3 invasion | p53null 32C kill | p53null 39C kill | NLuc saturating | NLuc Km ctr | FLuc counter | S16 viab conf | PMP22 txn cnf
Cc1c(Cl)cccc1Nc1nn2c(=O)c3ccc(C(=O)NCCc4ccccc4)cc3nc2s1 | ? | 10µM* | -3% | i | ? | ? | -15% | ? | 1% | 27µM* | 15µM*
Cc1c(C(=O)Nc2ccccc2Br)oc2ccc(S(=O)(=O)N3CCCCC3)cc12 | 3% | ? | 10% | 7% | -9% | 6% | -1% | 8% | 3% | -7% | ?
COc1ccccc1CNC(=O)C1CCCN(c2nnc(-n3c(C)ccc3C)s2)C1 (centres undefined) | 1% | ? | -1% | 103% | 0% | -1% | -12% | -8% | 1% | 14% | -28%
CCOc1ccc(S(=O)(=O)Nc2ccc3oc(C)c(C(=O)OCCOC)c3c2)cc1 | 1% | ? | -30% | -10% | 12% | 13% | · | · | · | · | ·
CCCNC(=O)c1ccc2c(c1)N=C(CCC)c1ccccc1S2 | 3% | 11µM* | ? | i | -7% | ? | ? | 9.7µM* | 4% | -1% | 4.1µM*
COc1cc(Cl)c(C)cc1NC(=O)c1cnc(N2CCCCC2)c2ccccc12 | -26% | -34% | -2% | 4% | ? | 3% | · | · | · | · | ·
COc1cc(/C=N/OCC(=O)NC23CC4CC(CC(C4)C2)C3)ccc1OCc1ccccc1 | · | · | · | · | · | 43%[1.84 µM] | · | · | · | · | ·
CC(C)(C)OC(=O)Nc1ccc(-c2cc(C(=O)NCCCCCCC(=O)NO)no2)cc1 | · | · | · | 2% | · | · | · | · | · | · | ·
CCOc1ccc(-n2nc3ccc(NC(=O)Cc4ccccc4)cc3n2)cc1 | ? | 5µM* | 2% | ? | -7% | 28% | -5% | 1% | ? | 3% | -2%
COc1ccc(CCNc2ncnc3onc(C)c23)c(OC)c1 | ? | 4µM* | 1% | 4% | -5% | -27% | -18% | 4% | -17% | ? | 4µM*
COc1ccc2c(c1)CC[C@H]1[C@@H]2CC[C@]2(C)[C@@H](NCCCCCCN3C(=O)C=CC3=O)CC[C@H]12 | · | · | · | 0% | · | · | · | · | · | · | ·
CCn1c(=N)n(CC(O)COc2ccccc2)c2ccccc21 (centres undefined) | 10% | ? | -3% | i | -8% | 15% | · | · | · | · | ·
CCN1CCc2c(sc(-n3cccc3)c2C(C)NC(=O)Nc2ccc(Br)cc2)C1 (centres undefined) | -1% | ? | -3% | ? | -2% | -9% | · | · | · | · | ·
Cc1ccc(/C=C/c2onc(C)c2S(=O)(=O)N2CCC(C(=O)Nc3cccc(C#N)c3)CC2)cc1 | 18% | 12µM* | -16% | i | 12% | -4% | -2% | 7% | 7% | 14% | -16%
Cc1ccc(-n2nc3c(N4CCC(C(=O)NCCC(C)C)CC4)nnc(C)c3c2C)cc1 | -27% | 6.2µM* | -2% | 6% | 26% | ? | -9% | -3% | 1% | -7% | ?
CN[C@@H]1CN(c2ccc3c(=O)c(C(=O)O)cn(-c4nccs4)c3n2)C[C@@H]1OC | · | · | · | -5%[23.2 µM] | · | · | · | · | · | · | ·
CC1CCc2c(cc(-c3ccccc3)n2-c2ccc(C(=O)NC(C)C)cc2)C1 (centres undefined) | 13% | 13µM* | -14% | ? | 50% | -23% | -13% | -4% | -15% | 7% | ?
COc1ccc(OCC(=O)Nc2ccc(-c3nc4cc(C)c(C)cc4o3)cc2)cc1 | 7% | -3% | -1% | -9% | -9% | 7% | · | · | · | · | ·
O=C(NCc1cccc(Cl)c1)c1cc2c(s1)-c1ccccc1SC2 | -8% | -23% | -3% | -2% | 21% | -20% | · | · | · | · | ·
COc1ccc(-n2c(C)nnc2SCc2nc(-c3ccc(OC)c(OC)c3)no2)cc1 | -22% | ? | 0% | i | -8% | -7% | ? | ? | -5% | -20% | -41%
C#Cc1cccc(Nc2ncnc3cc(OCCOC)c(OCCO)cc23)c1 | · | · | · | 5% | · | · | · | · | · | · | ·
COC(=O)COc1ccc(-c2nnc(Nc3ccc(O)cc3)c3ccccc23)cc1 | ? | 11µM* | ? | 2.5µM* | 20% | 0% | 12µM* | 11µM* | -16% | -19% | ?
c1ccc2c(Oc3nc(Nc4ccc(N5CCOCC5)cc4)c4ncn(C5CCCCC5)c4n3)cccc2c1 | · | · | · | -11% | · | · | · | · | · | · | ·
CCOC(=O)c1cc2c(=O)n3ccccc3nc2n(CC(C)C)c1=NC(=O)COc1ccc(Cl)cc1 | -6% | 16µM* | 2% | -8% | -2% | -8% | -15% | 1% | -4% | -26% | ?
COc1cc2c(=O)c(C(=O)c3ccc(C)c(C)c3)cn(Cc3ccccc3F)c2cc1OC | -26% | 17µM* | -17% | -2% | -23% | 14% | 0.39µM* | 0.48µM* | -16% | -3% | ?
O=C(Nc1ccccc1C(F)(F)F)N1CCN(c2ccc3nnc(-c4ccc(F)cc4)n3n2)CC1 | -7% | 16µM* | -2% | -19% | 27% | 15% | -18% | -4% | -9% | -10% | ?
